# Data from PubChem BioAssay (NCI).
# This is part of a sample that, as a whole, favours compounds with a hit. Of some 83,000 tested, about 20% had one in any assay.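 Single-concentration screen, 48 h exposure, 96-well plates. Endpoint: percent growth. Below 10 = active.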 A number with no mark means an inactive call. Activity calls are given as the source filed them.
# Legend:
# Assay in all cases: NCI-60 one-dose screen, 48 h (100 = growth as untreated, 0 = no growth, -100 = all killed)
# NCI-H23 lung = tested on: NCI-H23 lung
# NCI-H226 lung = tested on: NCI-H226 lung
# NCI-H322M lung = details: 10 µM unless noted
# HOP-62 NSCLC = tested on: HOP-62 NSCLC
# NCI-H460 lung = tested on: NCI-H460 lung
# HOP-92 NSCLC = tested on: HOP-92 NSCLC
# NCI-H522 lung = tested on: NCI-H522 lung
# A549/ATCC NSCLC = tested on: A549/ATCC NSCLC
# 786-0 renal = tested on: 786-0 renal
# COLO 205 colon = tested on: COLO 205 colon
structure (smiles),measurement,setting,value
O=C1/C(=C/c2ccc(F)c(F)c2)CN(C(=O)C(Cl)Cl)C/C1=C\c1ccc(F)c(F)c1,growth,NCI-H23 lung; 10 µM unless noted,-81.2% (active)
same,growth,NCI-H226 lung; 10 µM unless noted,-17% (active)
same,growth,NCI-H322M lung,-86% (active)
same,growth,HOP-62 NSCLC; 10 µM unless noted,-57.7% (active)
same,growth,NCI-H460 lung; 10 µM unless noted,-71.9% (active)
same,growth,HOP-92 NSCLC; 10 µM unless noted,-62.6% (active)
same,growth,NCI-H522 lung; 10 µM unless noted,-81.8% (active)
same,growth,A549/ATCC NSCLC; 10 µM unless noted,-52.1% (active)
same,growth,786-0 renal; 10 µM unless noted,-96% (active)
same,growth,COLO 205 colon; 10 µM unless noted,-85.8% (active)
O=S(=O)(Nc1cc(Sc2cccc3cccnc23)c(O)c2ccccc12)c1ccc(F)cc1,growth,NCI-H23 lung; 10 µM unless noted,17.7%
same,growth,NCI-H226 lung; 10 µM unless noted,44.3%
same,growth,NCI-H322M lung,31.7%
same,growth,HOP-62 NSCLC; 10 µM unless noted,44.7%
same,growth,NCI-H460 lung; 10 µM unless noted,4.76% (active)
same,growth,HOP-92 NSCLC; 10 µM unless noted,4.76% (active)
same,growth,NCI-H522 lung; 10 µM unless noted,-48.7% (active)
same,growth,A549/ATCC NSCLC; 10 µM unless noted,11.9%
same,growth,786-0 renal; 10 µM unless noted,2.18% (active)
same,growth,COLO 205 colon; 10 µM unless noted,-64.6% (active)
O=C1OCC2=C1C(c1cccc(C(F)(F)F)c1)c1cc3c(cc1N2CCO)CCC3 (stereo not drawn),growth,NCI-H23 lung; 10 µM unless noted,25.7%
same,growth,NCI-H226 lung; 10 µM unless noted,40.2%
same,growth,NCI-H322M lung,45%
same,growth,HOP-62 NSCLC; 10 µM unless noted,15.9%
same,growth,NCI-H460 lung; 10 µM unless noted,3.4% (active)
same,growth,HOP-92 NSCLC; 10 µM unless noted,64.2%
same,growth,NCI-H522 lung; 10 µM unless noted,-18.4% (active)
same,growth,A549/ATCC NSCLC; 10 µM unless noted,12.4%
same,growth,786-0 renal; 10 µM unless noted,17%
same,growth,COLO 205 colon; 10 µM unless noted,-55.2% (active)
COc1nc(=O)n(C2C=CC(=O)O2)cc1F (stereo not drawn),growth,NCI-H23 lung; 10 µM unless noted,102%
same,growth,NCI-H226 lung; 10 µM unless noted,106%
same,growth,NCI-H322M lung,102%
same,growth,HOP-62 NSCLC; 10 µM unless noted,110%
same,growth,NCI-H460 lung; 10 µM unless noted,110%
same,growth,HOP-92 NSCLC; 10 µM unless noted,87.8%
same,growth,NCI-H522 lung; 10 µM unless noted,39.1%
same,growth,A549/ATCC NSCLC; 10 µM unless noted,123%
same,growth,786-0 renal; 10 µM unless noted,92.5%
same,growth,COLO 205 colon; 10 µM unless noted,46.5%
CN1CCCc2cc(/C=C3\SC(=S)N(C(Cc4ccc(O)cc4)C(=O)O)C3=O)ccc21 (stereo not drawn),growth,NCI-H23 lung; 10 µM unless noted,78%
same,growth,NCI-H226 lung; 10 µM unless noted,99.8%
same,growth,NCI-H322M lung,108%
same,growth,HOP-62 NSCLC; 10 µM unless noted,109%
same,growth,NCI-H460 lung; 10 µM unless noted,107%
same,growth,HOP-92 NSCLC; 10 µM unless noted,93.8%
same,growth,NCI-H522 lung; 10 µM unless noted,91.5%
same,growth,A549/ATCC NSCLC; 10 µM unless noted,105%
same,growth,786-0 renal; 10 µM unless noted,99.8%
same,growth,COLO 205 colon; 10 µM unless noted,112%
Cc1nc2sc(C(=O)Nc3cccc4ncccc34)c(N)c2cc1C(C)O (stereo not drawn),growth,NCI-H23 lung; 10 µM unless noted,80.4%
same,growth,NCI-H226 lung; 10 µM unless noted,85.1%
same,growth,NCI-H322M lung,79.7%
same,growth,HOP-62 NSCLC; 10 µM unless noted,68.1%
same,growth,NCI-H460 lung; 10 µM unless noted,80.9%
same,growth,HOP-92 NSCLC; 10 µM unless noted,70.5%
same,growth,NCI-H522 lung; 10 µM unless noted,34.7%
same,growth,A549/ATCC NSCLC; 10 µM unless noted,81.3%
same,growth,786-0 renal; 10 µM unless noted,86.2%
same,growth,COLO 205 colon; 10 µM unless noted,107%
O=C(/C=C/c1cccc(Oc2ccc(Cl)cc2)c1)c1ccccc1,growth,NCI-H23 lung; 10 µM,90.8%
same,growth,NCI-H23 lung; 100 µM,-57.9% (active)
same,growth,NCI-H226 lung; 10 µM,104%
same,growth,NCI-H226 lung; 100 µM,-63.2% (active)
same,growth,NCI-H322M lung,-73% [100 µM] (active)
same,growth,HOP-62 NSCLC; 10 µM,98.5%
same,growth,HOP-62 NSCLC; 100 µM,-80.5% (active)
same,growth,NCI-H460 lung; 10 µM,97.3%
same,growth,NCI-H460 lung; 100 µM,-76.6% (active)
same,growth,HOP-92 NSCLC; 10 µM,111%
same,growth,HOP-92 NSCLC; 100 µM,-90.7% (active)
same,growth,NCI-H522 lung; 10 µM,89.2%
same,growth,NCI-H522 lung; 100 µM,-64.6% (active)
same,growth,A549/ATCC NSCLC; 10 µM,96.2%
same,growth,A549/ATCC NSCLC; 100 µM,-75.7% (active)
same,growth,786-0 renal; 10 µM,91.3%
same,growth,786-0 renal; 100 µM,-88.9% (active)
same,growth,COLO 205 colon; 10 µM,104%
same,growth,COLO 205 colon; 100 µM,-71% (active)
CN1CCN(c2ccc(Nc3ncc(C(N)=O)c(NCCCNC(=O)C4CCC4)n3)cc2)CC1,growth,NCI-H23 lung; 10 µM unless noted,70.4%
same,growth,NCI-H226 lung; 10 µM unless noted,62.1%
same,growth,NCI-H322M lung,75.8%
same,growth,HOP-62 NSCLC; 10 µM unless noted,34%
same,growth,NCI-H460 lung; 10 µM unless noted,78.9%
same,growth,HOP-92 NSCLC; 10 µM unless noted,113%
same,growth,NCI-H522 lung; 10 µM unless noted,77.3%
same,growth,A549/ATCC NSCLC; 10 µM unless noted,78.2%
same,growth,786-0 renal; 10 µM unless noted,90.2%
same,growth,COLO 205 colon; 10 µM unless noted,-5.21% (active)
COc1cc(/C=C2\CCC/C(=C\c3cc(CN4CCCC4)c(O)c(OC)c3)C2=O)cc(CN2CCCC2)c1O,growth,NCI-H23 lung; 10 µM unless noted,38.4%
same,growth,NCI-H226 lung; 10 µM unless noted,75.1%
same,growth,NCI-H322M lung,44.3%
same,growth,HOP-62 NSCLC; 10 µM unless noted,102%
same,growth,NCI-H460 lung; 10 µM unless noted,6.28% (active)
same,growth,HOP-92 NSCLC; 10 µM unless noted,10.5%
same,growth,NCI-H522 lung; 10 µM unless noted,46.1%
same,growth,A549/ATCC NSCLC; 10 µM unless noted,43.7%
same,growth,786-0 renal; 10 µM unless noted,-4.39% (active)
same,growth,COLO 205 colon; 10 µM unless noted,-45.7% (active)
Nc1nc(Nc2cccnc2)sc1C(=O)c1ccccc1F,growth,NCI-H23 lung; 10 µM unless noted,37.9%
same,growth,NCI-H226 lung; 10 µM unless noted,24.4%
same,growth,NCI-H322M lung,54.7%
same,growth,HOP-62 NSCLC; 10 µM unless noted,21.2%
same,growth,NCI-H460 lung; 10 µM unless noted,21.7%
same,growth,HOP-92 NSCLC; 10 µM unless noted,51.8%
same,growth,NCI-H522 lung; 10 µM unless noted,71.4%
same,growth,A549/ATCC NSCLC; 10 µM unless noted,27%
same,growth,786-0 renal; 10 µM unless noted,18.2%
same,growth,COLO 205 colon; 10 µM unless noted,20.5%
Nc1ccc(-c2ccc(N)c(Br)c2)cc1Br,growth,NCI-H23 lung; 10 µM unless noted,53.9%
same,growth,NCI-H226 lung; 10 µM unless noted,56.9%
same,growth,NCI-H322M lung,77.3%
same,growth,HOP-62 NSCLC; 10 µM unless noted,55.4%
same,growth,NCI-H460 lung; 10 µM unless noted,44.3%
same,growth,HOP-92 NSCLC; 10 µM unless noted,41.8%
same,growth,NCI-H522 lung; 10 µM unless noted,57%
same,growth,A549/ATCC NSCLC; 10 µM unless noted,42.2%
same,growth,786-0 renal; 10 µM unless noted,52.9%
same,growth,COLO 205 colon; 10 µM unless noted,82.6%
COc1ccc(C(=O)/C=C/c2ccc(OCc3ccc(Cl)cc3)cc2)cc1OC,growth,NCI-H23 lung; 10 µM,84.1%
same,growth,NCI-H23 lung; 100 µM,29.2%
same,growth,NCI-H226 lung; 10 µM,87.1%
same,growth,NCI-H226 lung; 100 µM,-7.94% (active)
same,growth,NCI-H322M lung,40.4% [100 µM]
same,growth,HOP-62 NSCLC; 10 µM,104%
same,growth,HOP-62 NSCLC; 100 µM,5.95% (active)
same,growth,NCI-H460 lung; 10 µM,95.3%
same,growth,NCI-H460 lung; 100 µM,6.18% (active)
same,growth,HOP-92 NSCLC; 10 µM,104%
same,growth,HOP-92 NSCLC; 100 µM,12.5%
same,growth,NCI-H522 lung; 10 µM,82.5%
same,growth,NCI-H522 lung; 100 µM,2.45% (active)
same,growth,A549/ATCC NSCLC; 10 µM,85.9%
same,growth,A549/ATCC NSCLC; 100 µM,13.7%
same,growth,786-0 renal; 10 µM,106%
same,growth,786-0 renal; 100 µM,-13.2% (active)
same,growth,COLO 205 colon; 10 µM,117%
same,growth,COLO 205 colon; 100 µM,41.8%
